The record followed here is the supplement of paper PMC10037445.

In assay [1] the test system is RAW-Dual. Briefly: NF-kB SEAP reporter activity, fold change vs agonist alone; cytotoxicity flag (confluency mask): not cytotoxic; higher = enhanced NF-kB activity. A digest of the protocol: (§1)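 RAW-Dual macrophages (50,000 cells/well in DMEM, 384-well plates) received 50 nL of library stock by pin tool, then a PRR agonist 1 h later, and were kept at 37 °C, 5% CO2. After 20 hours, supernatant was read for IRF by QuantiLuc luminescence and for NF-κB by QuantiBlue absorbance at 620 nm. Reporter activity is fold change over agonist-alone wells. Cytotoxic wells had IncuCyte confluency below 70% of agonist controls in both mask sets.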

Assay [2] relates to RAW-Dual. Kind of assay: NF-kB SEAP reporter activity, fold change vs agonist alone; higher = enhanced NF-kB activity. The method in brief:
as §1

The subject of assay [3] is RAW-Dual. Briefly: NF-kB SEAP reporter activity, fold change vs agonist alone; cytotoxicity flag (confluency mask): cytotoxic (confluency <70% of control); higher = enhanced NF-kB activity. A digest of the protocol: as §1
[4] abbreviates: agonist: ODN 1826 (TLR9) 0.5 ug/mL.
[5] abbreviates: agonist: Pam2CSK4 (TLR2/6) 0.1 ug/mL.
Setting [6] is: agonist: Pam3CSK4 (TLR2/1) 0.1 ug/mL.
Setting [7] is: library stock concentration (final ~1000-fold dilution): 10 mM, cytotoxicity flag (confluency mask): not cytotoxic, agonist: Imiquimod (TLR7) […].
Where [8] appears, read: library stock concentration (final ~1000-fold dilution): 10 mM, cytotoxicity flag (confluency mask): not cytotoxic, agonist: MPLA (TLR4) […].
The mark [9] stands for this setting: library stock concentration (final ~1000-fold dilution): 10 mM, cytotoxicity flag (confluency mask): cytotoxic (confluency <70% of control), agonist: Imiquimod (TLR7) […].
Where [10] appears, read: library stock concentration (final ~1000-fold dilution): 10 mM, cytotoxicity flag (confluency mask): cytotoxic (confluency <70% of control), agonist: MPLA (TLR4) […].

Several values for one entry are separate records, joined by “and”; a condition that tells them apart may be missing. Equal entries are not always repeated. The full ranking holds about 2,900 compounds; the median of “NF-kB SEAP reporter activity, fold change vs agonist alone” is about 0.99, and the highest 2% start at about 2.6. This excerpt belongs to a sample that is enriched for the highest values.

In the case of `CC(C)NCC(C(=O)N1CCN(c2ncnc3c2C(C)CC3O)CC1)c1ccc(Cl)cc1` (centres undefined) (library stock concentration (final ~1000-fold dilution): 10 mM), the “NF-kB SEAP reporter activity” value is 0.942 in the assay on RAW-Dual [1] (agonist: LPS (TLR4) 0.1 ug/mL), 0.996 in the assay with RAW-Dual [1] (setting [4]), 1.15 with RAW-Dual [1] (setting [5]) and 1.11 with RAW-Dual [1] (setting [6]).
For `CC(C)NCC(C(=O)N1CCN(c2ncnc3c2C(C)CC3O)CC1)c1ccc(Cl)cc1` (centres undefined), the figures for the “NF-kB SEAP reporter activity” value in the assay on RAW-Dual [2] (setting [7]) and in the assay on RAW-Dual [2] (setting [8]) were 1.27 and 1.13, respectively.
As to `C=CC(=O)N1CCCC(n2nc(-c3ccc(Oc4ccccc4)cc3)c(C(N)=O)c2N)C1` (centres undefined), the “NF-kB SEAP reporter activity” value in the assay on RAW-Dual [2] (setting [7]) amounted to 0.67; with RAW-Dual [2] (setting [8]), 0.637.
Consider `C=CC(=O)N1CCCC(n2nc(-c3ccc(Oc4ccccc4)cc3)c(C(N)=O)c2N)C1` (centres undefined) (library stock concentration (final ~1000-fold dilution): 10 mM), for which the “NF-kB SEAP reporter activity” value was found to be 0.404 with RAW-Dual [1] (agonist: LPS (TLR4) 0.1 ug/mL), 0.546 with RAW-Dual [1] (setting [4]), 0.224 with RAW-Dual [1] (setting [5]) and 0.272 with RAW-Dual [1] (setting [6]).
`Cl.NC(=O)c1cnc(NC2CCCCC2N)nc1Nc1cccc(-n2nccn2)c1` (centres undefined) (library stock concentration (final ~1000-fold dilution): 10 mM): the “NF-kB SEAP reporter activity” value amounted to 0.377 with RAW-Dual [3] (agonist: LPS (TLR4) 0.1 ug/mL), 0.204 in the assay on RAW-Dual [3] (setting [4]), 0.315 in the assay with RAW-Dual [3] (setting [5]) and 0.248 in the assay with RAW-Dual [3] (setting [6]).
For `Cl.NC(=O)c1cnc(NC2CCCCC2N)nc1Nc1cccc(-n2nccn2)c1` (centres undefined), the “NF-kB SEAP reporter activity” value was found to be 0.258 with RAW-Dual [2] (setting [9]) and 0.336 in the assay with RAW-Dual [2] (setting [10]).
For the compound `OCc1c[nH]c2ccccc12`, the “NF-kB SEAP reporter activity” value in the assay with RAW-Dual [2] (setting [8]) stood at 1.03.
In the case of `O=C(/C=C/c1ccc(CN(CCO)CCc2c[nH]c3ccccc23)cc1)NO`, the “NF-kB SEAP reporter activity” value in the assay on RAW-Dual [2] (setting [9]) worked out at 2.64; in the assay with RAW-Dual [2] (setting [10]), 2.71.
Consider `OCc1c[nH]c2ccccc12` (library stock concentration (final ~1000-fold dilution): 10 mM), for which the “NF-kB SEAP reporter activity” value in the assay with RAW-Dual [1] (agonist: LPS (TLR4) 0.1 ug/mL) was 1.1 and 1.21; with RAW-Dual [1] (setting [4]), 0.998 and 1.05; in the assay with RAW-Dual [1] (setting [5]), 1.03 and 1; with RAW-Dual [1] (setting [6]), 1.29 and 1.17.
For `O=C(O)CCc1c[nH]c2ccccc12`, the “NF-kB SEAP reporter activity” value in the assay with RAW-Dual [2] (setting [7]) was determined as 0.934; in the assay on RAW-Dual [2] (setting [8]), 0.964.
In the case of `O=C(O)CCc1c[nH]c2ccccc12` (library stock concentration (final ~1000-fold dilution): 10 mM), the “NF-kB SEAP reporter activity” value was 1.08 in the assay on RAW-Dual [1] (agonist: LPS (TLR4) 0.1 ug/mL), 1.06 in the assay on RAW-Dual [1] (setting [4]), 1.03 in the assay on RAW-Dual [1] (setting [5]) and 0.898 in the assay on RAW-Dual [1] (setting [6]).
As to `O=C(/C=C/c1ccc(CN(CCO)CCc2c[nH]c3ccccc23)cc1)NO` (library stock concentration (final ~1000-fold dilution): 10 mM), the “NF-kB SEAP reporter activity” value in the assay with RAW-Dual [3] (agonist: LPS (TLR4) 0.1 ug/mL) was found to be 5.57; in the assay on RAW-Dual [3] (setting [4]), 1.51; in the assay with RAW-Dual [3] (setting [5]), 1.46; with RAW-Dual [3] (setting [6]) it was 1.68.
With `CCOC1OC(=O)CC1NC(=O)C1CCCN1C(=O)C(NC(=O)c1ccc(N)c(Cl)c1)C(C)(C)C` (centres undefined), the “NF-kB SEAP reporter activity” value was found to be 0.911 in the assay on RAW-Dual [2] (setting [7]) and 0.995 with RAW-Dual [2] (setting [8]).
Consider `CCOC1OC(=O)CC1NC(=O)C1CCCN1C(=O)C(NC(=O)c1ccc(N)c(Cl)c1)C(C)(C)C` (centres undefined) (library stock concentration (final ~1000-fold dilution): 10 mM), for which the “NF-kB SEAP reporter activity” value in the assay on RAW-Dual [1] (agonist: LPS (TLR4) 0.1 ug/mL) turned out to be 0.973; in the assay on RAW-Dual [1] (setting [4]), 1; with RAW-Dual [1] (setting [5]), 1; in the assay on RAW-Dual [1] (setting [6]) it was 0.976.
On to `N#CC1CC2CC2N1C(=O)C(N)C12CC3CC(CC(O)(C3)C1)C2` (centres undefined) (library stock concentration (final ~1000-fold dilution): 10 mM), for which the “NF-kB SEAP reporter activity” value with RAW-Dual [1] (agonist: LPS (TLR4) 0.1 ug/mL) stood at 1.1; in the assay with RAW-Dual [1] (setting [4]) it was 0.964; in the assay on RAW-Dual [1] (setting [5]), 0.892; in the assay on RAW-Dual [1] (setting [6]), 1.05.
Consider `N#CC1CC2CC2N1C(=O)C(N)C12CC3CC(CC(O)(C3)C1)C2` (centres undefined), for which the figures for the “NF-kB SEAP reporter activity” value in the assay with RAW-Dual [2] (setting [7]) and in the assay on RAW-Dual [2] (setting [8]) were 0.914 and 0.875, respectively.
As to `CCn1c(-c2nonc2N)nc2c(C#CC(C)(C)O)ncc(OCC3CCCNC3)c21` (centres undefined), the “NF-kB SEAP reporter activity” value with RAW-Dual [2] (setting [7]) turned out to be 1.87; in the assay on RAW-Dual [2] (setting [8]) it was 1.95.
For `CCn1c(-c2nonc2N)nc2c(C#CC(C)(C)O)ncc(OCC3CCCNC3)c21` (centres undefined) (library stock concentration (final ~1000-fold dilution): 10 mM), the “NF-kB SEAP reporter activity” value in the assay on RAW-Dual [1] (agonist: LPS (TLR4) 0.1 ug/mL) is 1.91; in the assay on RAW-Dual [1] (setting [4]) it was 0.943; in the assay on RAW-Dual [1] (setting [5]) it was 1.73; in the assay with RAW-Dual [1] (setting [6]), 1.89.
Regarding `CC(C)Cc1ccc(C(C)C(=O)O)cc1.NCCCCC(N)C(=O)O` (centres undefined), the “NF-kB SEAP reporter activity” value in the assay with RAW-Dual [2] (library stock concentration (final ~1000-fold dilution): 10 mM water, cytotoxicity flag (confluency mask): not cytotoxic, agonist: Imiquimod (TLR7) […]) stood at 0.969; in the assay with RAW-Dual [2] (library stock concentration (final ~1000-fold dilution): 10 mM water, cytotoxicity flag (confluency mask): not cytotoxic, agonist: MPLA (TLR4) […]), 1.08.
As for `CC(C)Cc1ccc(C(C)C(=O)O)cc1.NCCCCC(N)C(=O)O` (centres undefined) (library stock concentration (final ~1000-fold dilution): 10 mM water), the “NF-kB SEAP reporter activity” value with RAW-Dual [1] (agonist: LPS (TLR4) 0.1 ug/mL) amounted to 1.42; in the assay with RAW-Dual [1] (setting [4]) it was 1.2; in the assay with RAW-Dual [1] (setting [5]), 1.54; in the assay on RAW-Dual [1] (setting [6]), 1.39.
